An excerpt weighted towards active compounds, which were near 3.6% of everything screened.
D1 agonist = Allosteric Agonists of the Human D1 Dopamine Receptor: qHTS | 1% of 360,000 active | HEK293 T-REx D1 cells, calcium flux, agonist mode | D(1A) dopamine receptor (Homo sapiens), P21728 | AID 504660, 2011 | activation, % at 2 µM
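Tetracycline-induced HEK293 TREx D1 cells, force-coupled to calcium signalling, were dye-loaded with a no-wash calcium kit. Compound was pin-added after a 10 s baseline. Fluorescence was read kinetically at 1 cycle/s for 180 s, with calcium rises flagged as agonism.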
TRHR agonist = qHTS for Small Molecule Agonists and Allosteric Enhancers of Human TRH Receptor: Primary Screen for Agonists; TRHR cells, calcium flux fluo-8, FDSS agonist mode; activation, % at 2 µM; 0.18% of 360,000 active
Target sequence (P34981 whole entry, looked up): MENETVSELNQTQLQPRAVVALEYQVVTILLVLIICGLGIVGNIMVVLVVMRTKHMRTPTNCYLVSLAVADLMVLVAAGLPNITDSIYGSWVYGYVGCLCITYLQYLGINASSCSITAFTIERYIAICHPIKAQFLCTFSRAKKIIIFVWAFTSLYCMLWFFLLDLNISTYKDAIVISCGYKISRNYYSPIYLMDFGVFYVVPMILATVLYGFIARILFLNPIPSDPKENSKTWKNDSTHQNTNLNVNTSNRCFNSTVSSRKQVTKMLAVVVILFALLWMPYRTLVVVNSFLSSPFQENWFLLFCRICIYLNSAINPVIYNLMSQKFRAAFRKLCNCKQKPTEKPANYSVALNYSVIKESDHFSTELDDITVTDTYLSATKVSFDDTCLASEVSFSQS
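Agonist-mode FDSS calcium read (Ex 480/Em 530, 1 s cycles) in 1536-well TRHR cells with fluo-8 dye, after 10-cycle baseline and 23 nL compound addition; TRH at EC20 (10 nM final) added afterwards for the enhancer phase.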
TRHR PAM = qHTS for Small Molecule Agonists and Allosteric Enhancers of Human TRH Receptor: Primary Screen for Enhancers | Thyrotropin-releasing hormone receptor (Homo sapiens), P34981 | enhancement, % at 2 µM | AID 493056, 2011 | TRHR cells, fluo-8 calcium fluorescence, EC20 TRH enhancement | 0.66% of 360,000 active; in the data active means enhancement above about 30%
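TRHR-expressing cells loaded with fluo-8 calcium dye were read kinetically (ex 480/em 530) during compound addition, then stimulated with an EC20 of TRH (10 nM final). Enhancement of the Gq-mediated intracellular calcium response was scored.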
D1 antagonist = Antagonist of Human D 1 Dopamine Receptor: qHTS; D(1A) dopamine receptor (Homo sapiens), P21728; HEK293 TREx D1 cells, calcium flux, dopamine EC80; stronger effect = lower value; activity change, negative = inhibition, % at 10 µM; 3.2% of 360,000 active; in the data active means activity change below about -30%
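Cells carrying a force-coupled, tetracycline-inducible human D1 receptor report calcium flux. Each well gets a 10 s baseline, compound with 180 s monitoring, then an EC80 dopamine stimulus with a second 180 s kinetic read.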
LDHA inh = qHTS assay for inhibitors of human lactate dehydrogenase | L-lactate dehydrogenase A chain (Homo sapiens), P00338 | purified LDHA, NADH/diaphorase-resazurin fluorescence; stronger effect = lower value | activity change, % (values are at about 110 or 230 µM) | 0.15% of 480,000 active; in the data active means activity change below about -30%
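Resorufin fluorescence (ex540/em590), read at 0 and 20 min after diaphorase/resazurin addition, reports the NADH left after a 5 min room-temperature reaction of 2 nM human LDH5 with 0.06 mM NADH and 0.2 mM pyruvate.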
D1 potentiator = Potentiators of Human D1 Dopamine Receptor: qHTS. D(1A) dopamine receptor (Homo sapiens), P21728. HEK293 TREx D1 cells, calcium flux, dopamine EC20 potentiation. potentiation, % at 10 µM. 0.036% of 360,000 active. AID 504651, 2011; in the data active means potentiation above about 30%
A number is an active result; 0 = inactive; - = no result given. Unless noted, no stated cut-off is given here; in the data, active means activation above about 30%; inactive means the rest.

SMILES | D1 agonist | TRHR agonist | TRHR PAM | D1 antagonist | LDHA inh | D1 potentiator
COC(=O)c1ccc(NC(=O)CSc2ccc(-c3sc(-c4ccccc4)nc3C)nn2)cc1 | 0 | 0 | 0 | -46 | 0 | 0
Cc1ccc2nc(SCC(=O)N3CCN(S(=O)(=O)c4ccccc4)C3)[nH]c2c1 | - | - | - | - | 0 | -
CCOC(=O)c1ccc(Nc2sc(C(=O)c3cccc([N+](=O)[O-])c3)c(N)c2C#N)cc1 | 0 | 0 | 0 | -32 | 0 | 0
Cn1c(=O)n(C)c2cc(NC(=O)COc3ccc(Cl)cc3)ccc21 | 0 | 0 | 0 | -33 | 0 | 0
Cc1ccc(S(=O)(=O)Nc2ccc3nc(C)sc3c2)cc1 | 0 | 0 | 0 | -34 | 0 | 0
CN1CCN(CCOCCOc2ccc(Br)cc2Cl)CC1 | 0 | 0 | 0 | 0 | -38 | 0
COc1ccc(Nc2cc(C(=O)NCCCN3CCOCC3)c3ccccc3n2)c(OC)c1 | 0 | 0 | 0 | 0 | 0 | 0
N#CC1(NC(=O)CNc2ccc(-c3nnnn3C3CC3)cc2)CCCC1 | - | - | - | - | 0 | -
COc1cccc(COC(=O)c2ccc3c(c2)NC(=O)CS3)c1 | - | - | - | - | 0 | -
O=C(c1ccc(CS(=O)Cc2ccccc2Cl)o1)N1CCN(c2ccccn2)CC1 (stereo unspecified) | 0 | 0 | 0 | 0 | 0 | 0
COC(=O)c1ccc(CN(C)C(=O)CCc2ncc(-c3ccc(F)cc3)o2)cc1 | - | - | - | - | 0 | -
COc1ccccc1CC(=O)Nc1ccc2c(c1)NC(=O)CS2 | - | - | - | - | 0 | -
CCSc1nsc(NC(=O)Nc2cccc(F)c2)n1 | 42 | 0 | 0 | -44 | 0 | 0
N#C/C(=C/c1ccc2c(c1)OCO2)C(=O)NCCc1c[nH]c2ccccc12 | 0 | 0 | 0 | 0 | 0 | 0
O=C(OCc1ccccc1)N1CCC2CC1c1cc(-c3cc4ccccc4o3)ccc12 (stereo unspecified) | - | - | - | - | -33 | -
Cc1c(C(=N)C(C#N)C#N)c(=N)oc2c1ccc1ccccc12 | 0 | 0 | 0 | -41 | 0 | 0
COc1cc(NC(=O)CN2C(=O)COc3cc(C(C)(C)C)ccc32)cc(OC)c1 | - | - | - | - | 0 | -
CCN1CCN(C(c2ccc(Cl)cc2)c2c(O)cc(C)n(CCOC)c2=O)CC1 (stereo unspecified) | 0 | 0 | 0 | -39 | 0 | 0
COc1ccc(S(=O)(=O)c2c(Nc3c(C)cccc3C)sc(C(=O)c3ccc4c(c3)OCO4)c2N)cc1 | 31 | 0 | 0 | 0 | 0 | 0
CCc1ccc(NC(=O)Nc2ccc3sc(NC(C)=O)nc3c2)cc1 | - | - | - | - | 0 | -
Cc1nn(C)c(C)c1NC(=O)COc1ccc(Cl)cc1 | 0 | 0 | 0 | -34 | 0 | 0
COc1ccc(C(=O)NCc2cc(C)nc3ccccc23)cc1OC | 0 | 0 | 0 | 0 | 0 | 0
COc1cc2[nH]c(Cl)c([N+](=O)[O-])c2cc1OC | 0 | 0 | 0 | -31 | 0 | 0
CCOc1cc(C(=O)NCCN2C(=O)S/C(=C\c3cccnc3)C2=O)cc(OCC)c1OCC | 0 | 0 | 0 | -48.9 | 0 | 0
COc1ccc2nc(/N=C\N(C)C)sc2c1 | 0 | 0 | 0 | 0 | 0 | 0
SMILES | D1 agonist | TRHR agonist | TRHR PAM | D1 antagonist | LDHA inh | D1 potentiator
COCCNC(=O)C1=NOC(Cn2cc(C#N)c(=O)n(C)c2=O)C1 (stereo unspecified) | 0 | 0 | 0 | 0 | 0 | 0
O=C(c1ccc2c(c1)OCO2)C1CCCN(Cc2cc(F)ccc2-n2cccn2)C1 (stereo unspecified) | 0 | 0 | 0 | -36 | 0 | 0
CCc1c(C(=O)N2CCCN(C)CC2)csc1C | 0 | 0 | 0 | -31.0 | 0 | 0
COc1cccc(SCc2noc(C(=O)NCCN(C)C)c2C(=O)NCCN(C)C)c1 | - | - | - | - | 0 | -
CCCSc1nc(SC)c2c3c(sc2n1)COC(C)(C)C3 | - | - | - | - | 0 | -
COC(=O)c1sc(=S)n(-c2ccc(Br)cc2)c1N | - | - | - | - | 0 | -

Assay outcomes from PubChem BioAssay.
